# Reference: paper PMC7862700, “An all-to-all approach to the identification of sequence-specific readers for epigenetic DNA modifications on cytosine”
# Legend:
# Assay in all cases: DAPPL (digital affinity profiling via proximity ligation, sequencing); 10 mM Tris-HCl pH 7.5, 50 mM NaCl, 1 mM DTT, 4% glycerol, room temperature, 30 min; GST-TFs on glutathione beads, 16-mer random dsDNA library, 0.1% formaldehyde crosslink after washing; high values mean tight binding
# FEV = biological target: T1, FEV (Homo sapiens, UniProt Q99581 1-238); details: protein: recombinant; tags: N-terminal GST; dsDNA, one strand shown
# T1 sequence: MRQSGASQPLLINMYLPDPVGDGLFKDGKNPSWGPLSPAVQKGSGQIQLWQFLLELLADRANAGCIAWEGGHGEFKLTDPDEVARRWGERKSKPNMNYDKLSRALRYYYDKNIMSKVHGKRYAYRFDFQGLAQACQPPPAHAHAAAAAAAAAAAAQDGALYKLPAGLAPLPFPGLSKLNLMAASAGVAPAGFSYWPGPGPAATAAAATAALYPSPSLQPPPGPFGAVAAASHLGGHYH
# Procedure, shortened: (§1)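 Pools were built from human transcription factors expressed in yeast as GST fusions, captured on glutathione beads and DNA-barcoded, along with a tag-only sample. Incubation with 200 nmole of a 16-mer random double-stranded DNA library lasted 30 min at room temperature in Tris/NaCl/DTT/glycerol buffer, and was followed by washing, 0.1% formaldehyde crosslinking, proximity ligation, PCR amplification and Illumina NextSeq500 sequencing. Binding signal is the quotient of each hexamer's read frequency for a factor and its frequency for the tag-only sample.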
# ETV5 = ETV5 (Homo sapiens, UniProt P41161 1-510); details: protein: recombinant; tags: N-terminal GST; dsDNA, one strand shown
# Procedure, shortened: as §1
# HSF1 = HSF1 (Homo sapiens, UniProt Q00613 1-529); details: protein: recombinant; tags: N-terminal GST; chain copies: 3; dsDNA, one strand shown
# Procedure, shortened: as §1
# SPIC = biological target: T2, SPIC (Homo sapiens, UniProt Q8N5J4 1-248); details: protein: recombinant; tags: N-terminal GST; dsDNA, one strand shown
# T2 sequence: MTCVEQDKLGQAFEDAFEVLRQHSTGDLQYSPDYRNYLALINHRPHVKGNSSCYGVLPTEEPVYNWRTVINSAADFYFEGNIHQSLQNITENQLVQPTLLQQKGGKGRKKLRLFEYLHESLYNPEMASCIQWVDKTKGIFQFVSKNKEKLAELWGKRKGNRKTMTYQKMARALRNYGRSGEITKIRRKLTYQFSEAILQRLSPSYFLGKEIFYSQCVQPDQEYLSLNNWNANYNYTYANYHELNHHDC
# Procedure, shortened: as §1
# ELF4 = ELF4 (Homo sapiens, UniProt Q99607 1-663); details: protein: recombinant; tags: N-terminal GST; dsDNA, one strand shown
# Procedure, shortened: as §1
# ELK4 = biological target: T3, ELK4 (Homo sapiens, UniProt P28324-2 1-405); details: protein: recombinant; tags: N-terminal GST; dsDNA, one strand shown
# T3 sequence: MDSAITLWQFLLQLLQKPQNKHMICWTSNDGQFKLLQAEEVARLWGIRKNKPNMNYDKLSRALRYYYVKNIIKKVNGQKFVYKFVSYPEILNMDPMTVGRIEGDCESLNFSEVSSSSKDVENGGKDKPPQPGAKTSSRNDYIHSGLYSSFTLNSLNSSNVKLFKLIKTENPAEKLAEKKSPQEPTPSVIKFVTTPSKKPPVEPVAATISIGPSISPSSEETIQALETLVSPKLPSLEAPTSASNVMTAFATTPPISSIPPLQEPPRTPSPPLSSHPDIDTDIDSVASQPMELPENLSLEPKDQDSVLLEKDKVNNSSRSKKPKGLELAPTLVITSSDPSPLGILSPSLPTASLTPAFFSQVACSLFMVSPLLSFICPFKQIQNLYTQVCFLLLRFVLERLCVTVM
# Procedure, shortened: as §1
# ETV2 = biological target: T4, ETV2 (Homo sapiens, UniProt O00321 1-342); details: protein: recombinant; tags: N-terminal GST; dsDNA, one strand shown
# T4 sequence: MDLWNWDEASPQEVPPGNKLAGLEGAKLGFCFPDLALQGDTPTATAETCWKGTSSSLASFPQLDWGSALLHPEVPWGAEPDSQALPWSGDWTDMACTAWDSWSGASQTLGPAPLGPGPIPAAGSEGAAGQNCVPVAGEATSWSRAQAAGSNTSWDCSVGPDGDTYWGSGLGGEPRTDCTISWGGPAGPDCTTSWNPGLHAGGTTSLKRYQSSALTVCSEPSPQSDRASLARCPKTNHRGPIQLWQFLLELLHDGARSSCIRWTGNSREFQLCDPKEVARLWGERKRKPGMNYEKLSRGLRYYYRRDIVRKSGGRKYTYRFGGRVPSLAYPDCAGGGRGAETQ
# Procedure, shortened: as §1
# ELF3 = biological target: T5, ELF3 (Homo sapiens, UniProt P78545 1-371); details: protein: recombinant; tags: N-terminal GST; dsDNA, one strand shown
# T5 sequence: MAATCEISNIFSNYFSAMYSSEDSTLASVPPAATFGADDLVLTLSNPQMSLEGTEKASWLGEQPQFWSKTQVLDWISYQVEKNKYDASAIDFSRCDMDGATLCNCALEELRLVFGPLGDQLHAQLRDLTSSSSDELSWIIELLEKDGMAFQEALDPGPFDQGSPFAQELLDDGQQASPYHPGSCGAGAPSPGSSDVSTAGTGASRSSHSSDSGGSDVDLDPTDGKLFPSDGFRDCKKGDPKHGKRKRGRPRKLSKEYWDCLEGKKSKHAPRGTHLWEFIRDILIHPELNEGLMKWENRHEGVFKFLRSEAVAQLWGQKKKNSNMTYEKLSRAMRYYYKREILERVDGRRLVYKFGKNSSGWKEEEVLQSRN
# Procedure, shortened: as §1
# CRX = CRX (Homo sapiens, UniProt O43186 1-299); details: protein: recombinant; tags: N-terminal GST; dsDNA, one strand shown
# Procedure, shortened: as §1
# ETV1 = ETV1 (Homo sapiens, UniProt P50549 1-477); details: protein: recombinant; tags: N-terminal GST; dsDNA, one strand shown
# Procedure, shortened: as §1
# ETV1, sequence (P50549 whole entry): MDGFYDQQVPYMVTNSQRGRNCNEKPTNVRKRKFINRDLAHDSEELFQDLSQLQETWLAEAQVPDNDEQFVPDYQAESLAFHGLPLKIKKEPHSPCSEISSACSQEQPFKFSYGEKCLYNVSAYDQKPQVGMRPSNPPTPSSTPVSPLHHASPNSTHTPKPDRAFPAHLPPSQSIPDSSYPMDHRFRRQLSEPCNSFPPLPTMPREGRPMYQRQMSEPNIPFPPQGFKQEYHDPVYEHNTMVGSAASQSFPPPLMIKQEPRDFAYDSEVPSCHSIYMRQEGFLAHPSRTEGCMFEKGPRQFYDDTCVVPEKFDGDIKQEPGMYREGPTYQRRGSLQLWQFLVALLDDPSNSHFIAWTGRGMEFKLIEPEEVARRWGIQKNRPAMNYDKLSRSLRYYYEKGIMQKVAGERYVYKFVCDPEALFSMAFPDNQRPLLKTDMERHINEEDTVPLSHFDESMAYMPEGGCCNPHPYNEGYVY
# HSF1, sequence (Q00613 whole entry): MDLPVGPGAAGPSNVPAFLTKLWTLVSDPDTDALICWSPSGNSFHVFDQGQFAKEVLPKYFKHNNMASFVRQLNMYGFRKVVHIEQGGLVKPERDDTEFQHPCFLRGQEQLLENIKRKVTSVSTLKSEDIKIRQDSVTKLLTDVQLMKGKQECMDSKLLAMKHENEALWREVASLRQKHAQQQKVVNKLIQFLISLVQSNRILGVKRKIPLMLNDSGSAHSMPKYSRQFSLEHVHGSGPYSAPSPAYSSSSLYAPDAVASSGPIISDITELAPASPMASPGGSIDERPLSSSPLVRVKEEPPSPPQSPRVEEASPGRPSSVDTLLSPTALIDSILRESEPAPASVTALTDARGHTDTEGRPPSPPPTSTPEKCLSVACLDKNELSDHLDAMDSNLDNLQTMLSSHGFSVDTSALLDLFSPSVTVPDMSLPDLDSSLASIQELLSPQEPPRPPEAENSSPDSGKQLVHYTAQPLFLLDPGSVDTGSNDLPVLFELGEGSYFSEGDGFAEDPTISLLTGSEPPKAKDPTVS
# ETV5, sequence (P41161 whole entry): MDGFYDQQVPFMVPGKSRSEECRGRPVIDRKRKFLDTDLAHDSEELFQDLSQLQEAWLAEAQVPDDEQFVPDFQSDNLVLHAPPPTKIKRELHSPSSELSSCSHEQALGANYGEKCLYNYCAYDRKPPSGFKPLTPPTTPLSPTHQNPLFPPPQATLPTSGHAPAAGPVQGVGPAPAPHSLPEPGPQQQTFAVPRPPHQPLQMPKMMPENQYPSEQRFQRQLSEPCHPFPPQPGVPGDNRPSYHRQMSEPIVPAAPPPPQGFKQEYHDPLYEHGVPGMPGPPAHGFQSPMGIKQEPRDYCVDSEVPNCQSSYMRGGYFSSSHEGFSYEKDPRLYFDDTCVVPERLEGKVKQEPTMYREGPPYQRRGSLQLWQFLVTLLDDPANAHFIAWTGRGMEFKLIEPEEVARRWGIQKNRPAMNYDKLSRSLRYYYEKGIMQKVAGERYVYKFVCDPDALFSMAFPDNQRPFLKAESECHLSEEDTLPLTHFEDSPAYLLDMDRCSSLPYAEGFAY
# CRX, sequence (O43186 whole entry): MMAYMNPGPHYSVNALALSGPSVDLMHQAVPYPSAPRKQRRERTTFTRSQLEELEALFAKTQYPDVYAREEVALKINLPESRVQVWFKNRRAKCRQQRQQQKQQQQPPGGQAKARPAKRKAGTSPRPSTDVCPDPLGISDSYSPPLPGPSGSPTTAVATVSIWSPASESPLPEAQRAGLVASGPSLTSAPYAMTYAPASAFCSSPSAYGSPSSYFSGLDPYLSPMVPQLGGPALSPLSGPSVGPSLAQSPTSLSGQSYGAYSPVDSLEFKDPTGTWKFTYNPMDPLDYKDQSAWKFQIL
# ELF4, sequence (Q99607 whole entry): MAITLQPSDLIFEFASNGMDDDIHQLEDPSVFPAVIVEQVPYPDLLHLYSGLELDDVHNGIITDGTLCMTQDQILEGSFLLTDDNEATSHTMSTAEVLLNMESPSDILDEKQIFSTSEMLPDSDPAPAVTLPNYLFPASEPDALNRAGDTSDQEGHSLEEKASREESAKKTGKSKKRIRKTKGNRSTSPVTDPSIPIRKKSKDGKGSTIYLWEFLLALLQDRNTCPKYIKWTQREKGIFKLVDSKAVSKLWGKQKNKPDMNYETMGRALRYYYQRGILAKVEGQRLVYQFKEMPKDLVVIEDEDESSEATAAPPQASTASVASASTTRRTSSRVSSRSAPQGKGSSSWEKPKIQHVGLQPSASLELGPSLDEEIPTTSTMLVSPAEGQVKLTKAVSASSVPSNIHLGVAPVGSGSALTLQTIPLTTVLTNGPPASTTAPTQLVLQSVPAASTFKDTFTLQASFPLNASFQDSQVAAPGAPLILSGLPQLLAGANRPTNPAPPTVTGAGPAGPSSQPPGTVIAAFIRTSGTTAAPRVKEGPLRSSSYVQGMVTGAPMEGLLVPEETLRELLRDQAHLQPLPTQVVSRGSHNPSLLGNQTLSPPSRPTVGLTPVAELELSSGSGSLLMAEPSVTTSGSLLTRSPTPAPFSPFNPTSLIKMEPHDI
sequence,measurement,setting,value
ACTTAA,binding signal,FEV,"1.15 fold enrichment (6-mer frequency, TF over GST control)"
same,binding signal,ETV5,"1.2 fold enrichment (6-mer frequency, TF over GST control)"
same,binding signal,HSF1,"1.67 fold enrichment (6-mer frequency, TF over GST control)"
same,binding signal,SPIC,"1.25 fold enrichment (6-mer frequency, TF over GST control)"
same,binding signal,ELF4,"1.19 fold enrichment (6-mer frequency, TF over GST control)"
same,binding signal,ELK4,"1.14 fold enrichment (6-mer frequency, TF over GST control)"
same,binding signal,ETV2,"1.16 fold enrichment (6-mer frequency, TF over GST control)"
same,binding signal,ELF3,"1.15 fold enrichment (6-mer frequency, TF over GST control)"
same,binding signal,CRX,"2.66 fold enrichment (6-mer frequency, TF over GST control)"
same,binding signal,ETV1,"1.25 fold enrichment (6-mer frequency, TF over GST control)"
